The results in this text go back to the supplement of paper PMC8007513.

This experiment concerns Trichoderma virens ATCC 9645. Put plainly: growth yield (OD600) relative to untreated control; higher = less growth inhibition. The settings on record: compound concentration: 100 uM. An outline of the steps:
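For each 96-well plate, 100 μl aliquots were prepared with Trichoderma virens ATCC 9645 spores suspended at 15,000 spores ml^−1 in potato dextrose broth. The spores had been harvested from potato dextrose agar plates after 7 days. Library compounds were present at 100 μM final, some wells also receiving a biocide at 200 ng ml^−1, and plates were grown at 30 °C with OD600 read on a BioTek EL800 at 40 h and 72 h. Reported growth, relative to the control lacking both agents, is the mean of duplicate screens.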

The structures appear in SMILES notation. Structures can show the parent of a compound that is named as a salt. ± gives the standard error. Out of some 1,300 compounds screened, about 75 (6%) showed an effect of 50% or more. The list comes from a sample in which strong results are over-represented; it also holds similar structures and randomly drawn compounds.

`NC[C@H]1CC[C@H](C(=O)O)CC1` [Tranexamic acid]: the growth yield reads like this: (40 h) 99.75 ± 0.64%; (72 h) 102.2 ± 0.73%.
With `CN1CC2c3ccccc3Oc3ccc(Cl)cc3C2C1` (configuration not stated) [Asenapine maleate], the growth yield came to 100 ± 1.3% (40 h) and 106 ± 1.3% (72 h).
Regarding `CN(C/C=C/C#CC(C)(C)C)Cc1cccc2ccccc12` [Terbinafine], the growth yield (40 h) worked out at 2.7 ± 0.16% and the growth yield (72 h) was found to be 2.52%.
For `CC(C(=O)O)c1ccc2c(c1)[nH]c1ccc(Cl)cc12` (configuration not stated) [Carprofen], in that order: 40.7 ± 15% and 88.9 ± 8%.
Compound `Cc1cccc(C)c1NC(=O)CN1CCN(CCCC(c2ccc(F)cc2)c2ccc(F)cc2)CC1` [Lidoflazine] had a growth yield (40 h) of 95.6 ± 1.3% and a growth yield (72 h) of 114 ± 3%.
In the case of `C#CCN(C)Cc1ccccc1` [Pargyline hydrochloride], the growth yield runs as follows: (40 h) 105 ± 2.1%; (72 h) 107 ± 2.9%.
For `O=C(O)Cc1cc(I)c(Oc2ccc(O)c(I)c2)c(I)c1` [Tiratricol, 3,3',5-triiodothyroacetic acid], the growth yield (40 h) came out at 28.9 ± 16% and the growth yield (72 h) was 46.6 ± 17%.
Compound `CCOC(=O)/C=C(C)/C=C/C=C(C)/C=C/c1c(C)cc(OC)c(C)c1C` [Etretinate] had a growth yield (40 h) of 110 ± 6.3% and a growth yield (72 h) of 107 ± 5.5%.
In the case of `CC1=C(CC(=O)O)c2cc(F)ccc2/C1=C\c1ccc([S+](C)[O-])cc1` (configuration not stated) [Sulindac], the growth yield stood at 90.1 ± 1.1% (40 h) and 86.31 ± 0.73% (72 h).
For `O=C(O)C[C@H](O)C[C@H](O)/C=C/c1c(C2CC2)nc2ccccc2c1-c1ccc(F)cc1` [Pitavastatin calcium], the growth yield reads like this: (40 h) 4.13%; (72 h) 2.94%.
Turning to `Cc1onc(-c2ccccc2)c1-c1ccc(S(N)(=O)=O)cc1` [Valdecoxib], the growth yield came out at 107 ± 11% (40 h) and 104 ± 8.3% (72 h).
On the same counts, the results for `CCC(=O)[C@@]1(C)[C@H](C)C[C@H]2[C@@H]3CCC4=CC(=O)C=C[C@]4(C)[C@H]3[C@@H](O)C[C@@]21C` [Rimexolone] are 112 ± 14% and 106 ± 8.3%.
As to `OCCN1CCN(CCCN2c3ccccc3C=Cc3ccccc32)CC1` [Opipramol dihydrochloride], the growth yield (40 h) came out at 91.3 ± 1.1% and the growth yield (72 h) turned out to be 98.1 ± 1.4%.
On the same counts, the results for `CN(C)[C@@H]1C(O)=C(C(N)=O)C(=O)[C@@]2(O)C(O)=C3C(=O)c4c(O)cccc4[C@@](C)(O)[C@H]3C[C@@H]12` [Tetracycline hydrochloride] are 95.9% and 76.2 ± 15%.
Turning to `C=CCOC(Cn1ccnc1)c1ccc(Cl)cc1Cl` (configuration not stated) [Enilconazole], the growth yield turned out to be 3.49% (40 h) and 3.04 ± 0.32% (72 h).
Regarding `CCN[C@H]1C[C@H](C)S(=O)(=O)c2sc(S(N)(=O)=O)cc21` [Dorzolamide hydrochloride], the growth yield was 99.3 ± 5.6% (40 h) and 92.7 ± 6.7% (72 h).
On the same counts, the results for `Clc1ccc(C(Cn2ccnc2)OCc2csc3c(Cl)cccc23)c(Cl)c1` (configuration not stated) [Sertaconazole nitrate] are 3.81% and 2.73%.
Regarding `CN(C)CCN1C(=O)c2ccccc2N(C)c2ccccc21` [Dibenzepine hydrochloride], the growth yield came out at 101 ± 1.8% (40 h) and 105 ± 3% (72 h).
`CC[C@@H]([C@H](C)O)n1ncn(-c2ccc(N3CCN(c4ccc(OC[C@@H]5CO[C@@](Cn6cncn6)(c6ccc(F)cc6F)C5)cc4)CC3)cc2)c1=O` [Posaconazole] returned a growth yield (40 h) of 8.9 ± 8.9% and a growth yield (72 h) of 5.77 ± 5.6%.
The compound `CC[C@H](C)C(=O)O[C@H]1C[C@@H](C)C=C2C=C[C@H](C)[C@H](CC[C@@H]3C[C@@H](O)CC(=O)O3)[C@H]21` [Lovastatin] returned a growth yield (40 h) of 94.8 ± 5.2% and a growth yield (72 h) of 94.5 ± 3.2%.
On to `Clc1ccc(CO/N=C(\Cn2ccnc2)c2ccc(Cl)cc2Cl)c(Cl)c1` [Oxiconazole Nitrate], for which the growth yield is, setting by setting: (40 h) 1.59 ± 1.6%; (72 h) 0.839 ± 0.84%.
With `O=C(O)/C=C/c1ccc(Cn2ccnc2)cc1` [Ozagrel hydrochloride], the growth yield reads like this: (40 h) 110 ± 9.5%; (72 h) 106 ± 5.1%.
Consider `CC(C)NCC(O)c1cc(O)cc(O)c1` (configuration not stated) [Metaproterenol sulfate, orciprenaline sulfate], for which the growth yield amounted to 99.1 ± 1.6% (40 h) and 99.95 ± 0.1% (72 h).
In turn, `C[C@H](Cc1cc2c(c(C(N)=O)c1)N(CCCO)CC2)NCCOc1ccccc1OCC(F)(F)F` [Silodosin] came in with a growth yield (40 h) of 105% and a growth yield (72 h) of 100 ± 2.3%.
In the case of `OC(Cn1cncn1)(Cn1cncn1)c1ccc(F)cc1F` [Fluconazole], the growth yield reads like this: (40 h) 55.1 ± 1.8%; (72 h) 61.14 ± 0.52%.
On to `CCCCOC(=O)c1ccc(N)cc1` [Butamben], for which the growth yield was 66.9 ± 1.8% (40 h) and 73 ± 2.5% (72 h).
For the compound `CCN(CC)C(=S)SSC(=S)N(CC)CC` [Disulfiram], the growth yield is 27.2 ± 17% (40 h) and 67.8 ± 12% (72 h).
Take `c1ccc2[nH]c(-c3cscn3)nc2c1` [Tiabendazole]: the growth yield runs as follows: (40 h) 1.43 ± 1.4%; (72 h) 1.26 ± 1.3%.
On the same counts, the results for `Nc1cc(N2CCCCC2)nc(N)[n+]1[O-]` [Minoxidil] are 104 ± 3.2% and 102 ± 1.3%.
In the case of `CC(C)(O/N=C(\C(=O)N[C@@H]1C(=O)N2C(C(=O)[O-])=C(C[n+]3ccccc3)CS[C@H]12)c1csc(N)n1)C(=O)O` [Ceftazidime pentahydrate], the growth yield is, setting by setting: (40 h) 102%; (72 h) 102 ± 1.1%.
In the case of `O=C(O)Cc1sc(-c2ccccc2)nc1-c1ccc(Cl)cc1` [Fentiazac], the growth yield is, setting by setting: (40 h) 63.1 ± 4.3%; (72 h) 88.8 ± 4.9%.
In the case of `OCCN1CCN(CCCN2c3ccccc3Sc3ccc(Cl)cc32)CC1` [Perphenazine], the growth yield came to 59.1 ± 5.1% (40 h) and 113 ± 14% (72 h).
As for `CC(=O)c1ccc2c(c1)N(CCCN1CCC(CCO)CC1)c1ccccc1S2` [Piperacetazine], the growth yield is, setting by setting: (40 h) 124 ± 8.6%; (72 h) 119 ± 8.9%.
In the case of `COCCOC(=O)C1=C(C)NC(C)=C(C(=O)OC(C)C)C1c1cccc([N+](=O)[O-])c1` (configuration not stated) [Nimodipine], the growth yield runs as follows: (40 h) 95.3 ± 7.3%; (72 h) 97.7 ± 9%.
Regarding `Clc1ccc(CSC(Cn2ccnc2)c2ccc(Cl)cc2Cl)cc1` (configuration not stated) [Sulconazole nitrate], the growth yield reads like this: (40 h) 2.22 ± 0.64%; (72 h) 1.78 ± 0.52%.
Turning to `CO[C@H]1C[C@H](O[C@H]2[C@H](C)[C@@H](O[C@@H]3O[C@H](C)C[C@H](N(C)C)[C@H]3OC(C)=O)[C@@H](C)C[C@@]3(CO3)C(=O)[C@H](C)[C@@H](OC(C)=O)[C@@H](C)[C@@H](C)OC(=O)[C@@H]2C)O[C@@H](C)[C@@H]1OC(C)=O` [Troleandomycin], the growth yield runs as follows: (40 h) 100.5 ± 0.79%; (72 h) 98.4 ± 1.3%.
`N[C@@H](Cc1cc(I)c(Oc2ccc(O)c(I)c2)c(I)c1)C(=O)O` [Liothyronine]: the growth yield (40 h) turned out to be 91.3 ± 3.3% and the growth yield (72 h) was 97.3 ± 1.1%.
Consider `Nc1nc(NC2CC2)c2ncn([C@H]3C=C[C@@H](CO)C3)c2n1` [Abacavir Sulfate], for which the growth yield came out at 97.2 ± 2.5% (40 h) and 98.48 ± 0.1% (72 h).
`CC(C(=O)O)c1cccc(Oc2ccccc2)c1` (configuration not stated) [Fenoprofen calcium salt dihydrate]: the growth yield stood at 97.5 ± 10% (40 h) and 97.7 ± 13% (72 h).
As to `CCCOc1ccc2[nH]c(NC(=O)OC)nc2c1` [Oxibendazol], the growth yield (40 h) is 16.4 ± 3.6% and the growth yield (72 h) came to 74.6 ± 3.5%.
For `COc1ccc(OC)c(C(O)CNC(=O)CN)c1` (configuration not stated) [Midodrine hydrochloride], the growth yield by setting is: (40 h) 101.8 ± 0.16%; (72 h) 105 ± 0.73%.
Compound `Clc1ccccc1C(c1ccccc1)(c1ccccc1)n1ccnc1` [Clotrimazole] yielded a growth yield (40 h) of 2.38 ± 1.8% and a growth yield (72 h) of 1.89 ± 1.1%.
Take `CC(C)c1c(C(=O)Nc2ccccc2)c(-c2ccccc2)c(-c2ccc(F)cc2)n1CC[C@@H](O)C[C@@H](O)CC(=O)O` [Atorvastatin]: the growth yield was found to be 106% (40 h) and 85.1 ± 10% (72 h).
On the same counts, the results for `O=C1OCCN1/N=C/c1ccc([N+](=O)[O-])o1` [Furazolidone] are 84.3 ± 7.2% and 87.7 ± 5.9%.
In the case of `O=c1[nH]c(=O)n([C@H]2C[C@H](O)[C@@H](CO)O2)cc1I` [Idoxuridine], the growth yield came out at 102 ± 3.8% (40 h) and 99.4 ± 3.1% (72 h).
As to `CCCCOc1ccc(OCCCN2CCOCC2)cc1` [Pramoxine hydrochloride], the growth yield reads like this: (40 h) 89.6 ± 1.9%; (72 h) 90.5 ± 2.2%.
For `CC1CC(OC(=O)c2ccccc2O)CC(C)(C)C1` (configuration not stated) [Homosalate], the growth yield is, setting by setting: (40 h) 109 ± 3.2%; (72 h) 105.8 ± 0.32%.
For `N=C(N)NCCN1CCCCCCC1` [Guanethidine sulfate], in that order: 99.6 ± 1.1% and 100.79 ± 0.1%.
For `O=C1c2c(O)cccc2Cc2cccc(O)c21` [Anthralin], in that order: 96.7 ± 3.6% and 89.5 ± 2.8%.
`CC(C)CC(=O)N[C@H](C(=O)N[C@H](C(=O)N[C@@H](CC(C)C)[C@@H](O)CC(=O)N[C@@H](C)C(=O)N[C@@H](CC(C)C)[C@@H](O)CC(=O)O)C(C)C)C(C)C` [Pepstatin A]: the growth yield turned out to be 106 ± 5.4% (40 h) and 102 ± 7.8% (72 h).
For `C[C@@H](O)[C@H]1C(=O)N2C(C(=O)O)=C(SCCNC=N)C[C@H]12` [Imipenem], the growth yield reads like this: (40 h) 103 ± 2.2%; (72 h) 104 ± 2.2%.
